# Measured values as given in PubChem BioAssay (NCATS).
# Inconclusive results are not listed. Entries that show only a call come without a potency. The source made the active and inactive calls. Unless noted, calls follow the shape of the dose curve; as a rule, active = well fitted curve in the direction sought with a large enough effect; inconclusive = small, poorly fitted or top-dose-only effect, or another doubt; inactive = no such curve, though single readings can be large; an effect the other way counts as inactive or inconclusive.
# Experiments:
# [1] = molecular target: Phospholipid hydroperoxide glutathione peroxidase GPX4 (Homo sapiens) (UniProt P36969); assay: Primary qHTS Assay for Inhibitors of Recombinant Selenoprotein Glutathione Peroxidase 4 (GPX4) (AID 1845192); also: nearly all actives have a fitted effect of over 65% in size
# In short: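 GR-coupled readout: 100 nM GR, 1 mM GSH, 0.5 mM NADPH; NADPH fluorescence (ex 340/em 450 nm) read at t=0 and after 15 min RT. GPX4 200 nM, preincubated 30 min with compound; substrate 0.5 mM CHP.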
# [2] = molecular target: Luciferin 4-monooxygenase (Photinus pyralis) (UniProt P08659); assay: Primary firefly luciferase (FLuc) qHTS assay for identification of artifact compounds. (AID 1845220); also: nearly all actives have a fitted effect of over 60% in size; also: potency is read from the fitted curve at half-maximal effect
# In short: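 In this counter-screen for luciferase artifacts, test compounds met substrate (10 uM each luciferin and ATP) before 10 nM enzyme started the reaction. Light output was measured 5 min later.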
# [3] = Primary fluorescence-based thiol-reactive (MSTI) qHTS assay for identification of artifact compounds. (AID 1845221); also: nearly all actives have a fitted effect of over 65% in size; also: potency is read from the fitted curve at half-maximal effect
# In short: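 First, 4 uM MSTI in 2% DMSO/PBS pH 7.4 was dispensed; next, compounds were added; then plates sat 1 h at room temperature without light. Finally, emission at 598 nm was recorded.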
# [4] = tested on: Nanoluciferase (engineered Oplophorus gracilirostris luciferase); assay: Primary Nanoluciferase (NLuc) qHTS assay for identification of artifact compounds. (AID 1845222); also: potency is read from the fitted curve at half-maximal effect
# In short: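 Using secreted nanoluciferase in S16 culture medium (0.22 um filtered, 1:55 dilution), compounds were preincubated 15 min at RT. Signal was generated with Nano-Glo reagent (1:100) over 5 min.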
# [5] = Primary redox qHTS assay for identification of artifact compounds. (AID 1845223)
# In short: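 Amplex Red (25 uM) and HRP (250 mU/mL) in HBSS, with compounds for 15 min, then 250 uM DTT for 30 min, room temperature, dark. Fluorescence 525/598 nm read; normalized to DMSO and 10 uM DA3003; Hill fit.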
# [6] = molecular target: Glutathione peroxidase 1 (Homo sapiens) (UniProt P07203); assay: Primary qHTS Assay for Inhibitors of Recombinant Selenoprotein Glutathione Peroxidase 1 (GPX1) (AID 1845191); also: nearly all actives have a fitted effect of over 65% in size; also: potency is read from the fitted curve at half-maximal effect
# In short: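 Recombinant GPX1 (10 nM final) was preincubated with compound for 30 min at room temperature, then reacted with 1 mM GSH, 0.5 mM CHP, 0.5 mM NADPH and 100 nM glutathione reductase; NADPH fluorescence (340/450 nm) was read at 0 and 15 min.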
# [7] = qHTS drug screen for cell cycle checkpoint inhibitors in PARPi-resistant BRCA-mutant ovarian cancer cell lines. (AID 1963452; calls by dose curve; also: potency is read from the fitted curve at half-maximal effect); conditions: PEO1/OlaR viability, CellTiter-Glo luminescence, 96 h; for Z-AUC: stronger effect = lower value
# In short: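 PEO1, PEO4 and PEO1/OlaR ovarian cancer cells, 600 per well, exposed 96 h at 37C to a dilution series. Viability read by CellTiter-Glo luminescence, normalized to DMSO and empty wells; activity summarized as Z-AUC.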
# [8] = measured here: PEO1 parental Z-AUC
# Sequence of Phospholipid hydroperoxide glutathione peroxidase GPX4 (Homo sapiens) (P36969 whole entry, looked up): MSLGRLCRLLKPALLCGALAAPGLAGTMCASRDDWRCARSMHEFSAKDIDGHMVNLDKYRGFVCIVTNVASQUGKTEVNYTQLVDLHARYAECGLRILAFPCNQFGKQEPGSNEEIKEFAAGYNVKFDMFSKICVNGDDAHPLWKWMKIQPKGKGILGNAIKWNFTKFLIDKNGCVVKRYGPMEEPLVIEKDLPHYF
# Sequence of Glutathione peroxidase 1 (Homo sapiens) (P07203 whole entry, looked up): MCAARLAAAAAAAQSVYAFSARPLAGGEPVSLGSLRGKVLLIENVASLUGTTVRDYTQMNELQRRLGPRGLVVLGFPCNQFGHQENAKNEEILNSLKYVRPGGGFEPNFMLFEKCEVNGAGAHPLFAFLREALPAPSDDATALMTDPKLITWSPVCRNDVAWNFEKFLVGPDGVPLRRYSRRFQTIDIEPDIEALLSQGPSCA
smiles,measurement,setting,value
CCNC(=O)Nc1ccc(-c2nc3c(c(N4CCOC[C@@H]4C)n2)CCN(c2ncccn2)C3)cc1,Potency,[1],inactive
same,Potency,[2],inactive
same,Potency,[3],inactive
same,Potency,[4],inactive
same,Potency,[5],inactive
O=C(NCc1ccccn1)Nc1nnc(-c2ccco2)o1,Potency,[6],inactive
same,Potency,[2],inactive
same,Potency,[3],inactive
same,Potency,[4],inactive
same,Potency,[5],inactive
CNC(=S)NS(=O)(=O)c1cc(CCNC(=O)c2cc(Cl)ccc2OC)ccc1OC,Potency,[6],12800 nM (active)
same,Potency,[2],inactive
same,Potency,[3],inactive
same,Potency,[5],inactive
Cn1cncc1C(N)(c1ccc(Cl)cc1)c1ccc2c(c1)c(-c1cccc(Cl)c1)cc(=O)n2C (stereo not drawn),Potency,[6],inactive
same,Potency,[2],inactive
same,Potency,[4],inactive
same,Potency,[5],inactive
same,Z-AUC,[7],-1.06 (inactive)
same,Z-AUC,[7]; [8],-0.892
same,Z-AUC,[7]; measured here: PEO4 Z-AUC,-0.873
C#CC[C@H](c1nc2cc(Cl)ccc2c(=O)n1Nc1ccccc1)N(CCCN)C(=O)c1cccc(Cl)c1F,Potency,[6],inactive
same,Potency,[2],inactive
same,Potency,[3],inactive
same,Potency,[4],inactive
same,Potency,[5],inactive
same,Potency,[7],1230 nM (active)
same,Z-AUC,[7]; [8],-1.73
same,Z-AUC,[7]; measured here: PEO4 Z-AUC,-1.5
CC(C)CC1NC(=O)C(C)NC(=O)C(CC(C)C)OC(=O)CCCNC1=O (stereo not drawn),Potency,[1],inactive
same,Potency,[2],inactive
same,Potency,[3],inactive
same,Potency,[4],inactive
COc1cc2c(cc1OC)-c1[nH]nc(Nc3cccc(F)c3)c1C2,Potency,[1],inactive
same,Potency,[2],inactive
same,Potency,[3],1890 nM (active)
same,Potency,[4],inactive
CC1=C(/C=C/C(C)=C\C=C\C(C)=C/C(=O)O)C(C)(C)CCC1,Potency,[1],inactive
same,Potency,[2],inactive
same,Potency,[3],inactive
same,Potency,[4],inactive
CNC(C)C(=O)NC(C(=O)N1CCCC1c1nc(C(=O)c2ccc(F)cc2)cs1)C1CCCCC1 (stereo not drawn),Potency,[1],inactive
same,Potency,[2],inactive
same,Potency,[3],inactive
same,Potency,[4],inactive
CCOc1cc(CC(=O)NC(CC(C)C)c2ccccc2N2CCCCC2)ccc1C(=O)O (stereo not drawn),Potency,[1],inactive
same,Potency,[2],inactive
same,Potency,[3],inactive
same,Potency,[4],inactive
same,Potency,[5],inactive
COc1nc2sc(C(=O)NC3CC3)c(N)c2c(C)c1Cl,Potency,[1],inactive
same,Potency,[2],inactive
same,Potency,[3],inactive
same,Potency,[4],inactive
Cc1cc(N(C)C)ccc1-c1nc2ccc(-c3nc4ccc(N5CCN(C)CC5)cc4[nH]3)cc2[nH]1,Potency,[6],inactive
same,Potency,[3],2380 nM (active)
same,Potency,[4],inactive
CO[C@@H](C)Cn1c(=O)n(C)c2cnc3ccc(-c4cncc(C(C)(C)O)c4)cc3c21,Potency,[6],inactive
same,Potency,[2],inactive
same,Potency,[3],inactive
same,Potency,[4],inactive
same,Potency,[5],inactive
same,Potency,[7],2190 nM (active)
same,Z-AUC,[7]; [8],-2.24
same,Z-AUC,[7]; measured here: PEO4 Z-AUC,-2.14
Nc1nccn2c(C3CCC(C(=O)O)CC3)nc(-c3cc4cccc(Cl)c4[nH]3)c12 (stereo not drawn),Potency,[6],inactive
same,Potency,[3],6700 nM (active)
same,Z-AUC,[7],-0.361 (inactive)
same,Z-AUC,[7]; [8],-0.773
same,Z-AUC,[7]; measured here: PEO4 Z-AUC,-1.14
Cc1c(C(=O)Nc2ccc(N3CC(C)OC(C)C3)nc2)cccc1-c1ccc(OC(F)(F)F)cc1 (stereo not drawn),Potency,[1],inactive
same,Potency,[2],inactive
same,Potency,[3],inactive
same,Potency,[4],inactive
same,Potency,[5],inactive
COc1ccc(C[C@H](N)C(=O)N[C@@H]2[C@H](O)[C@H](n3cnc4c(N(C)C)ncnc43)O[C@@H]2CO)cc1,Potency,[1],inactive
same,Potency,[2],inactive
same,Potency,[3],inactive
same,Potency,[4],inactive
same,Potency,[5],inactive
CC(NC(=O)CCc1nc2ccccc2c(=O)[nH]1)c1ccccc1 (stereo not drawn),Potency,[1],inactive
same,Potency,[2],inactive
same,Potency,[3],inactive
same,Potency,[4],inactive
same,Potency,[5],inactive
COc1c/c(=C2\C=c3ccccc3=N2)[nH]/c1=C\c1[nH]c(C)cc1C,Potency,[1],inactive
same,Potency,[2],3380 nM (active)
same,Potency,[3],1190 nM (active)
same,Potency,[4],10700 nM (active)
CCC(C)/C=C(C)/C=C/c1cc2c(cn1)C(=O)C(C)(OC(C)=O)C(O)=C2Cl (stereo not drawn),Potency,[6],inactive
same,Potency,[3],736 nM (active)
same,Potency,[4],inactive
C=C(C)C(=O)O[C@H]1CC2=CC(C/C(C)=C\[C@H]3OC(=O)C(=C)[C@H]13)OC2=O (stereo partly drawn),Potency,[6],inactive
same,Potency,[2],inactive
same,Potency,[3],inactive
same,Potency,[4],inactive
same,Potency,[5],inactive
Cc1cc(C)c2c(N)c(C(=O)NCc3ccc(Cl)cc3)sc2n1,Potency,[6],inactive
same,Potency,[2],inactive
same,Potency,[3],inactive
same,Potency,[4],inactive
same,Potency,[5],inactive
Cc1cn(C2C=CC(CO)O2)c(=O)[nH]c1=O (stereo not drawn),Potency,[1],inactive
same,Potency,[2],inactive
same,Potency,[3],inactive
C=C1C(=O)O[C@@H]2C/C(C)=C\C(=O)/C=C(\C)[C@@H](OC(=O)/C(C)=C\C)[C@H](O)[C@@H]12,Potency,[6],inactive
same,Potency,[2],inactive
same,Potency,[3],inactive
same,Potency,[4],inactive
same,Potency,[5],inactive
CC(=O)OC12COC1CC(O)C1(C)C(=O)C(O)C3=C(C)C(OC(=O)C(O)C(NC(=O)OC(C)(C)C)c4ccccc4)CC(O)(C(OC(=O)c4ccccc4)C21)C3(C)C (stereo not drawn),Potency,[1],inactive
same,Potency,[2],inactive
same,Potency,[3],inactive
same,Potency,[4],inactive
same,Potency,[5],inactive
COc1ccc(CNC(=O)c2sc3nc(C)cc(C)c3c2N)cc1,Potency,[1],inactive
same,Potency,[2],inactive
same,Potency,[3],inactive
same,Potency,[4],inactive
same,Potency,[5],inactive
COc1cc2c(NC3CCN(CC4CCCCC4)CC3)nc(N3CCCN(C(C)C)CC3)nc2cc1OCCCN1CCCCC1,Potency,[6],inactive
same,Potency,[2],inactive
same,Potency,[3],inactive
same,Potency,[4],inactive
same,Potency,[5],inactive
same,Z-AUC,[7],0.256 (inactive)
same,Z-AUC,[7]; [8],0.301
same,Z-AUC,[7]; measured here: PEO4 Z-AUC,-0.248
